Source: the supplement of paper PMC12645437, “Orthogonal IMiD-Degron Pairs Induce Selective Protein Degradation in Cells” (ACS Chemical Biology, 2025)
Whole data set: some 8,300 sequences, median “log2 fold change of degron read counts, EGFP-low vs EGFP+ sorted cells (limma voom), compound-induced degradation” near -1.1, cut for the highest 2% near 3.2. This excerpt belongs to a sample that is enriched for the highest values.

T1: CRBN, Q96SW2
T1 chain: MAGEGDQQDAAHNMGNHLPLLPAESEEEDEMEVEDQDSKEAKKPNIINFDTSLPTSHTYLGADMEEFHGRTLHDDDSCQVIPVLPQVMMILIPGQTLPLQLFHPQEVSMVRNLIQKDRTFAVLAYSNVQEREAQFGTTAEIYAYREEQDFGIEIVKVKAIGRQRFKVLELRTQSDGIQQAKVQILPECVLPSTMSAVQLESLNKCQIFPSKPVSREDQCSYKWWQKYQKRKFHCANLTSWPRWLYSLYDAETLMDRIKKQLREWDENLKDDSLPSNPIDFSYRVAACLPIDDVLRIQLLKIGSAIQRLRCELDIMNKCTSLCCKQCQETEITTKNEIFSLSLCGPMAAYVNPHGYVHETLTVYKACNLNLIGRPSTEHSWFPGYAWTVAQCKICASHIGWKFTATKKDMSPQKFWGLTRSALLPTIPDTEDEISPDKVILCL


Target: T1, CRBN, Q96SW2
Assay: log2 fold change of degron read counts, EGFP-low vs EGFP+ sorted cells (limma voom), compound-induced degradation; higher = more compound-induced degradation of the degron-EGFP fusion; degrons are variants of IKZF1/3 zinc finger 2; compound dose not given here
Settings: Jurkat, 18 h
[1] = compound: compound 19 (5-tert-butyl-thalidomide)
[2] = compound: compound 22 (5-morpholino-thalidomide)
[3] = compound: compound 33 (diphenyl IMiD analogue)
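Further: pooled lentiviral library of zinc finger degron-EGFP fusions in mCherry-positive Jurkat cells, FACS-sorted after compound exposure, with degron abundance counted by next-generation sequencing.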

| Sequence | log2 fold change of degron read counts [1] | log2 fold change of degron read counts [2] | log2 fold change of degron read counts [3] | log2 fold change of degron read counts (compound: thalidomide) |
| --- | --- | --- | --- | --- |
| FRCNQCGHPFTQKGNLLRHIKL [46F_47R_49N_50Q_52G_53H_54P_55F_67L_, Q9UKT9] | -1.26 | -1.57 | -1.18 | -0.69 |
| FWCPICGRRFTQKGNLLRHIKL [46F_47W_49P_50I_52G_53R_54R_55F_67L_, Q9UKT9] | -0.549 | 1.78 | -0.519 | -0.365 |
| FDCNQCGRPFTQKGNLLRHIKL [46F_47D_49N_50Q_52G_53R_54P_55F_67L_, Q9UKT9] | -2.11 | -2.72 | -2.47 | -2.01 |
| FTCEVCGAKFTQKGNLLRHIKL [46F_47T_49E_50V_52G_53A_54K_55F_67L_, Q9UKT9] | 0.575 | 1.8 | -0.259 | 2.77 |
| FVCPICGHVFTQKGNLLRHIKL [46F_47V_49P_50I_52G_53H_54V_55F_67L_, Q9UKT9] | -1.93 | -1.85 | -1.17 | -0.831 |
| FFCNQCGHRFTQKGNLLRHIKL [46F_47F_49N_50Q_52G_53H_54R_55F_67L_, Q9UKT9] | -1.77 | -1.83 | -1.97 | -1.98 |
| FTCSVCGHMFTQKGNLLRHIKL [46F_47T_49S_50V_52G_53H_54M_55F_67L_, Q9UKT9] | -2.72 | -3.24 | -2.66 | -2.24 |
| FYCPVCGATFTQKGNLLRHIKL [46F_47Y_49P_50V_52G_53A_54T_55F_67L_, Q9UKT9] | 2.81 | 3.38 | 2.28 | 1.02 |
| FACPVCGATFTQKGNLLRHIKL [46F_47A_49P_50V_52G_53A_54T_55F_67L_, Q9UKT9] | 3.23 | 1.68 | 1.17 | 0.555 |
| FHCPVCGATFTQKGNLLRHIKL [46F_47H_49P_50V_52G_53A_54T_55F_67L_, Q9UKT9] | 1.14 | 1.21 | 1.72 | -0.00776 |
| FWCNQCGHQFTQKGNLLRHIKL [46F_47W_49N_50Q_52G_53H_54Q_55F_67L_, Q9UKT9] | -2.03 | -2.39 | -2.26 | -1.81 |
| FTCNICGAIFTQKGNLLRHIKL [46F_47T_49N_50I_52G_53A_54I_55F_67L_, Q9UKT9] | -1 | 0.0209 | 0.936 | 1.06 |
| FYCDICGANFTQKGNLLRHIKL [46F_47Y_49D_50I_52G_53A_54N_55F_67L_, Q9UKT9] | 2.78 | 3.42 | 1.2 | -0.676 |
| FWCDICGANFTQKGNLLRHIKL [46F_47W_49D_50I_52G_53A_54N_55F_67L_, Q9UKT9] | 2.81 | 3.71 | 1.34 | 0.139 |
| FECDICGANFTQKGNLLRHIKL [46F_47E_49D_50I_52G_53A_54N_55F_67L_, Q9UKT9] | -1.28 | -2.43 | 0.537 | 0.012 |
| FCCDICGANFTQKGNLLRHIKL [46F_47C_49D_50I_52G_53A_54N_55F_67L_, Q9UKT9] | 0.761 | 0.588 | 0.858 | -0.326 |
| FHCDICGANFTQKGNLLRHIKL [46F_47H_49D_50I_52G_53A_54N_55F_67L_, Q9UKT9] | -0.867 | -0.624 | -1.82 | -2.82 |
| FLCDICGANFTQKGNLLRHIKL [46F_47L_49D_50I_52G_53A_54N_55F_67L_, Q9UKT9] | -1.24 | -1.68 | 0.196 | -0.528 |
